DRD3 antagonist = blocks the human D3 dopamine receptor. P35462. D3R cells, DiscoveRx beta-arrestin luminescence, antagonist mode; active compounds read low. max response, negative = inhibition, %. 360,000 tested, 2.5% active. AID 652054; in the data active means max response below about -50%; inconclusive means no clear call, values can overlap the other calls
Target sequence (P35462 whole entry, looked up): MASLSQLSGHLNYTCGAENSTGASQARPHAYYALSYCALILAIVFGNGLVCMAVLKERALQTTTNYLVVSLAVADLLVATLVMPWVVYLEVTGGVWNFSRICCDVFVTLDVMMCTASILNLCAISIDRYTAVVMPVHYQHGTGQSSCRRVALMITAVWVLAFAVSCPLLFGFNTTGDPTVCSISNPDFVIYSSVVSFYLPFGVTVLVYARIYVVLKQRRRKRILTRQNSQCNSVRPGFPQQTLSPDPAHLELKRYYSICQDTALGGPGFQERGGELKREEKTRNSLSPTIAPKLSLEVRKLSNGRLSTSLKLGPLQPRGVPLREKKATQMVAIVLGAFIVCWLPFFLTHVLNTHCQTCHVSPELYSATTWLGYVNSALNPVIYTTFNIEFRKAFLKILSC
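Cells expressing the human receptor were seeded at 1500 cells/well, incubated overnight at 37 degrees C in 5% CO2, then exposed to library compounds with dopamine controls for 90 minutes at 37 degrees C before luminescent detection.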
RGS4 inhibitor = inhibitors of human regulator of G protein signaling 4; Transcreener GDP fluorescence polarization, RGS4-accelerated GTP hydrolysis; Potency, µM (doses to about 114 µM), actives largely listed as inhibitors; 390,000 tested, 0.039% active; P49798; active means well fitted inhibition curve with a large enough effect; inconclusive means small, poorly fitted or top-dose-only effect; inactive means no such curve, though single readings can be large or run the other way; further: nearly all actives have a fitted effect of over 75% in size
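MLSMR compounds (23 nl, pin-transferred) preincubated 10 min at room temperature with a 500nM (2x) first reagent, then RGS4 at 900nM (2x) plus Transcreener GDP mix added; fluorescence polarization (620/688 nm) read before and after 90 min at 30 °C.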
D3 ag = activates the human D3 dopamine receptor | D3R DiscoveRx beta-arrestin cells, luminescence, 90 min | P35462 | max activation, % | 410,000 tested, 0.58% active | AID 652048; in the data active means max activation above about 30%
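Agonist-mode cell screen: cells plated at 1500/well and incubated overnight at 37 °C, then exposed to library compounds for 90 min at 37 °C. Detection reagent was added for 30–60 min at room temperature, and luminescence was read.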
uPA generation = cell surface uPA generation inhibition | cell surface uPA generation assay, qHTS | Potency, µM (top dose mostly 38.3 µM), actives largely listed as inhibitors | 330,000 tested, 0.31% active; active means well fitted inhibition curve with a large enough effect; inconclusive means small, poorly fitted or top-dose-only effect; inactive means no such curve, though single readings can be large or run the other way; tested in mouse RAW 264.7 cells; further: nearly all actives have a fitted effect of over 55% in size
A number is an active result; . = inactive; ? = inconclusive; / = not tested or not shown; ! = a repeat was not active. Only some compounds are listed: those with a hit (about 3.1% of all), similar ones and a draw of the others.

SMILES	DRD3 antagonist	RGS4 inhibitor	D3 ag	uPA generation
Cc1nc(SCC(=O)Nc2nccs2)c(C#N)c(C)c1C	.	.	.	1µM
Cc1ccc(C)c(N2CCN(C(=O)c3ccc(NC(=O)c4nsc5ccccc45)cc3)CC2)c1	/	.	.	/
Oc1cc(O)cc(/C=C/c2ccc(O)c(O)c2)c1	.	21.2µM!	.	7.94µM
C=CC[C@@H](CC(=O)N(CCO)Cc1ccccc1)C(=O)N[C@@H](C)COC(=O)[C@@H](CC=C)CC(=O)OC(C)(C)C	.	.	.	.
O=C(NCC(c1cccs1)N1CCOCC1)c1cn(-c2ccccc2)nc1-c1ccc(F)cc1 (configuration not stated)	.	.	.	.
O=S(=O)(c1cccc(F)c1)N1CCC(c2nc3ccccc3s2)CC1	/	.	.	/
Cc1ccc(-c2ccc(=O)n(CC(=O)NC(C)c3ccccc3)n2)cc1 (configuration not stated)	/	.	.	/
N#C/C(=C/c1ccc(O)c(O)c1)C(=O)NCc1ccc(Cl)cc1	-50	.	.	.
CC1CC(C)CN(CCOc2cccc(Cl)c2Cl)C1 (configuration not stated)	-71.4	.	.	.
CN1CCN(C(=O)c2ccc(-c3ccc(F)c(F)c3)c3ccoc23)CC1	-59	/	.	/
CCCCn1nc(C(=O)NCC(c2cccs2)N2CCOCC2)c2ccccc2c1=O (configuration not stated)	.	.	.	11µM
O=C(NC(c1ccc(Cl)cc1)c1ccsc1)C1CCN(Cc2ccc(Oc3ccccc3)cc2)CC1 (configuration not stated)	-64.4	/	.	/
CCCCCCCCN1C(=O)[C@H](CC(=O)NCCCC)C[C@@]2(C(=O)OC)CCCCC=C12	.	/	.	/
COc1cccc(CNC(=O)COc2cc3c(c4oc(=O)cc(C)c24)CCC(C)(C)O3)c1	.	.	.	.
Cc1ccnc2nc(NC(=O)c3ccco3)nn12	-66	.	.	.
O=C(CCn1c(=O)oc2ccccc21)NCCCN1CCN(c2ccc(F)cc2)CC1	-52	.	.	.
O=C(NCCN1CCOCC1)C1(C(F)(F)F)CC(CCCO)CCCO1 (configuration not stated)	/	.	/	/
Cc1c(Nc2ccc3nonc3c2[N+](=O)[O-])c(=O)n(-c2ccccc2)n1C	.	.	.	.
COc1ccc(S(N)(=O)=O)cc1C(=O)NCC(C)(C)N1CCOCC1	.	.	.	.
Brc1ccccc1OCCN1CCOCC1	?	.	.	.
O=C(C1CCCN(Cc2ccccc2F)C1)N1CCc2ccccc2C1 (configuration not stated)	-51.7	.	.	.
Cc1cc(C(F)F)n2ncc(C(=O)NC3CCCCCC3)c2n1	-52	.	.	.
CC1Nc2ncnc(N3CCN(c4ccccc4)CC3)c2N(Cc2ccc(Cl)cc2)C1=O (configuration not stated)	-166	.	.	.
CCN1C(=O)[C@H]2[C@H]3CN=C(SCc4ccc(C(=O)OC)cc4)N3[C@@](Cc3ccccc3)(C(=O)OC)[C@H]2C1=O	?	.	.	.
C[C@@H](NC(=O)[C@@H]1CCCN1C(=O)[C@@H]1CCCN1C(=O)OC(C)(C)C)c1ccccc1	.	/	.	/
SMILES	DRD3 antagonist	RGS4 inhibitor	D3 ag	uPA generation
Cc1ccc(Nc2nc(=O)c3cccnc3s2)cc1	-102	.	.	?
COc1cc2sc3ccc(C#Cc4ccc(N)cc4)cc3c(=O)c2cc1OC	.	.	35	.
O=C(c1noc2c1CCCCC2)N1CCN(c2cccc(C(F)(F)F)c2)CC1	/	.	52	/
O=C(CCn1c(=O)oc2ccccc21)NCCCN1CCOCC1	.	.	.	.
COc1ccc(S(N)(=O)=O)cc1C(=O)NCCCN1CCN(c2ccc(C)cc2)CC1	-71	.	.	.
COc1ccccc1N1CCN(CCCNC(=O)Nc2ccccc2)CC1	.	.	.	.
COc1cccc(C(=O)COc2cccc(NC(=O)c3cccc([N+](=O)[O-])c3)c2)c1	-51.1	.	.	.
CC(=O)N[C@@H](CCC(=O)O)C(=O)O	/	/	.	/
Cc1cc(NC(=O)CN(C)S(=O)(=O)c2ccc3c(c2)CCCC(=O)N3)ccc1Br	/	.	.	/
Cc1cccc(C(=O)NCC(=O)NCC(c2cccs2)N2CCOCC2)c1 (configuration not stated)	.	.	.	.
NC(=O)CC(NC(=O)Cc1cccc2ccccc12)c1ccc(NCC2CC2)c([N+](=O)[O-])c1 (configuration not stated)	?	.	.	.
CCOc1ccc(NC(=O)c2oc3ccccc3c2NC(=O)c2ccc(OC)cc2OC)cc1	/	.	.	/

Compound activity (PubChem)
